# Rows were chosen to be rich in hits. Some 4.1% of all compounds tested hit in one or more screens of this group.
# hgDAF-12 ag: hgDAF-12 agonism, primary luciferase screen | AID 687014 | HEK293 GAL4-hgDAF12 UAS-luciferase reporter, agonist luminescence; normalized to butyrate control | activation, % at 6.8 µM | 370,000 compounds, 1.8% hits;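 active = activation above a cutoff set at the mean of all screened compounds plus 3 SD, cut at about 10% in these data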;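 also: 0% = DMSO wells and 100% = sodium butyrate wells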
# DAX1 inh-1: NR0B1 (DAX1) inhibition | P51843 | HEK293 Gal4-DAX1 luciferase reporter, luminescence | inhibition, % at 6.75 µM | 340,000 compounds, 0.99% hits | AID 504766;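 active = inhibition above the mean over all tested compounds plus 3 SD, cut at about 4.2% in these data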;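 also: 0% = DAX1-transfected cells with DMSO and 100% = empty-vector control cells with DMSO; inhibition shows as a rise in luminescence from relieved DAX1 repression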
# Target sequence (P51843 207-470 limits assumed): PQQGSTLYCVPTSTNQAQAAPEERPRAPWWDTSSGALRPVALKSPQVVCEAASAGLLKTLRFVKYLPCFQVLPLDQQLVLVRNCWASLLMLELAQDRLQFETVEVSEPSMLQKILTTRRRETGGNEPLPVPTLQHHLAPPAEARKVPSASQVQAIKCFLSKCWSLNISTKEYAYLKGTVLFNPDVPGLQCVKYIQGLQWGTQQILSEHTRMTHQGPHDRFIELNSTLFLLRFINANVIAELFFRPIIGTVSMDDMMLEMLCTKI
# ssDAF12 agonist: activators of S. stercoralis DAF-12 nuclear receptor | AID 652126 | HEK293 ssDAF-12/GRIP1 lit1-tk-luc reporter, luminescence; % of 3 µM dafachronic acid response | 370,000 compounds, 1% hits | activation, % at 6.8 µM;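 active = activation above the mean over all tested compounds plus 3 SD, cut at about 0.9% in these data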;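 also: 0% = DMSO-only wells and 100% = 3 µM delta7-dafachronic acid wells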
# DAX1 inh-2: blocks DAX1 repression of SF-1 activated StAR promoter. HEK293T StAR-luciferase reporter, SF-1/DAX-1 repression relief. inhibition, % at 6.8 µM. 370,000 compounds, 1.1% hits;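 active = inhibition above the mean over all tested compounds plus 3 SD, cut at about 3.6% in these data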;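 also: 0% = DAX-1 cells with DMSO and 100% = cells lacking DAX-1 with DMSO; higher inhibition means more luminescence from relief of DAX-1 repression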
# hcDAF-12 act: activates DAF-12 receptor from parasite H. contortus; 370,000 compounds, 1.4% hits; activation, % at 6.8 µM; HEK293 hcDAF-12 lit1-tk-luc reporter, luminescence; 0% DMSO, 100% Δ7-dafachronic acid; AID 652067;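 active = activation above the mean of all tested compounds plus 3 SD, cut at about 5.5% in these data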;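 also: 100% = response to 3 µM Δ7-dafachronic acid high control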
# Active calls of the source: *; nt = no result given.
SMILES,hgDAF-12 ag,DAX1 inh-1,ssDAF12 agonist,DAX1 inh-2,hcDAF-12 act
O=S1(=O)c2cc(Cl)ccc2N2CC[C@H](C2)N1Cc1ccc(Cl)c(Cl)c1,-0.8,nt,-0.8,0.5,-0.9
Cn1c(/N=C/c2c(O)ccc3ccccc23)nc2ccccc21,-2.6,-0.4,1.3*,-1.4,0.0
O=C(CSc1nnc(-c2cccnc2)o1)c1cc2ccccc2oc1=O,12.3*,0.7,-0.7,1.0,3.4
CCc1ccccc1NC(=O)c1ccc(NCCc2ccccc2)c([N+](=O)[O-])c1,-0.1,4.4*,-1.2,0.9,-1.7
O=C(Nc1nc(-c2ccccn2)cs1)c1ccc2c(c1)OCCO2,10.5*,1.2,-0.5,3.8*,1.5
O=C(N/N=C/c1ccncc1)c1ccccn1,6.2,2.3,0.1,0.8,1.0
O=C1c2ccccc2NC2(CCCCC2)N1N=C1CCCCC1,12.0*,0.9,-0.5,0.7,1.4
COc1ccc(OCC(=O)N/N=C2\CCCc3ccccc32)cc1,-3.0,-0.9,1.0*,-0.5,3.0
CCCCCCCSc1nnc(-c2ccccc2N)c(=O)[nH]1,-1.2,1.4,-0.7,0.6,0.2
CC(=O)N=C(N)Sc1nc2ccccc2[nH]1,10.9*,0.6,0.4,3.4,5.9*
COC(=O)c1ccc(S(=O)(=O)N2CCC(NC(=O)CCC3CCCC3)CC2)cc1,-2.2,nt,-1.8,-0.1,0.3
COC(=O)CNC(=O)COC(=O)/C=C/c1ccccc1[N+](=O)[O-],2.7,2.7,2.0*,-0.5,3.6
Cc1cc(C)n(-c2nc3ccccc3[nH]c2=O)n1,2.5,4.3*,-0.9,-0.4,-1.0
C=C(C)CNC(=O)CCc1nnc(Cc2cccc(C(F)(F)F)c2)o1,10.1,0.6,1.0*,1.4,1.5
O=C(Nc1ccccn1)C1COc2ccccc2O1 (stereo unspecified),7.2,1.7,0.1,1.1,5.5
C=CCN1[C@@H](C)[C@H](c2ccccc2)Oc2cccc(N3CCCC(C)C3)c2S1(=O)=O (stereo partly specified),0.1,nt,-0.2,0.6,1.8
O=C(Cn1cc([N+](=O)[O-])cn1)Nc1ccccn1,-2.3,0.7,-1.4,-0.2,-1.2
Cn1c(CC(=O)Nc2ccc(F)cc2)c(Sc2ccccc2)c2ccccc21,0.2,0.2,-0.6,0.1,6.5*
C/C(=N\NC(=O)c1nn(C)cc1Cl)c1ccncc1,10.1,1.4,0.0,0.8,1.9
O=C(Nc1ccccc1Cl)C1CC(=O)N(c2ccccc2)C1 (stereo unspecified),3.0,nt,1.3*,-0.3,-0.8
COc1ccccc1C(=O)N/N=C(\C)CC(=O)Nc1ccccc1NC(C)=O,3.9,1.0,0.3,0.4,1.1
O=C(CN1C(=O)NC2(CCCC2)C1=O)Nc1ccc(OC(F)(F)F)cc1,-1.1,9.7*,-0.9,-0.1,-1.7
CC(C)(CO)[C@@H](O)C(=O)NCCC(=O)O,nt,2.7,nt,nt,nt
COC(=O)[C@]12C[C@H](CC(=O)NCC34CC5CC(CC(C5)C3)C4)C(=O)N(CCc3ccc(OC)c(OC)c3)C1=C[C@H](C(C)C)O[C@@H]2C1CC1,-0.1,nt,-0.6,0.3,-1.2
CC(C)OP(=O)(c1ccc(N(C)C)cc1)C(O)c1ccc(C(C)C)cc1 (stereo unspecified),0.9,-0.6,-1.0,-0.5,0.1
SMILES,hgDAF-12 ag,DAX1 inh-1,ssDAF12 agonist,DAX1 inh-2,hcDAF-12 act
O=C(/C=C/c1ccccc1)c1ccc2c(c1)OCCCCO2,12.0*,1.9,-0.2,2.0,3.8
Nc1[nH]c(C(=O)c2ccccc2)c(-c2ccccn2)c1C(=O)c1c[nH]c2ccc(F)cc12,4.0,nt,0.5,-0.8,1.8
CCOc1ccc(C(=O)Cc2ccccc2)cc1,11.6*,2.4,1.1*,1.0,2.1
CC(=O)c1ccc(NC(=S)NC(=O)c2c(Cl)c(C)nn2C)cc1,-2.8,4.7*,-0.7,-0.1,-1.2
O=C(CCNC(=O)c1ccccc1)N=Nc1c(O)[nH]c2ccccc12,-2.2,nt,21.2*,0.9,1.0
Cc1coc2cc3oc(=O)c(CCC(=O)NCC(=O)O)c(C)c3cc12,0.5,6.1*,-0.8,0.0,0.2
COC(=O)C[C@@H]1CC[C@@H](NS(=O)(=O)c2cccc(OC)c2)[C@@H](CO)O1,1.6,nt,-0.9,1.1,0.4
O=C(Cc1ccccc1)NCc1ccc2c(c1)OCO2,6.2,0.4,-0.7,0.5,0.8
Cn1c(=O)n(C)c2cc(NC(=O)CSc3nc4ccccc4c(=O)[nH]3)ccc21,-0.2,4.7*,-1.3,0.0,1.5
CC1=C(C(=O)O)CC(S(=O)(=O)O)C1(C)C (stereo unspecified),1.4,1.5,0.0,3.7*,0.4
